# Measured potencies and affinities stand elsewhere.
# Tested on: Staphylococcus aureus
# Conditions: Concentration 32 ug.mL-1;; ASSAY_TEST Inhibition of Bacterial Growth; detection method Absorption (OD600); MEDIA CAMHB; plate type 384well; NBS; CORNING #3640; time 18 hr
row,Structure (SMILES),Inhibition [%]
1,COc1ccc(-c2cc3c4nnc(SCC(=O)Nc5cccc(C)c5C)n4ccn3n2)cc1,-11.43
2,Cc1ccc(Nc2cc(C)n3c(=O)n(Cc4cc(=O)n5ccccc5n4)nc3n2)cc1F,9.94
3,CC(C)c1ccc(NC(=O)CSc2nc3ccccc3n3cnnc23)cc1,8.55
4,COc1ccc(NC(=O)Cn2nc3cc(C)nc(Nc4ccc(F)c(C)c4)n3c2=O)cc1,-1.45
5,Cc1cc(C)cc(N(Cc2c(F)cccc2Cl)S(=O)(=O)c2cccn3cnnc23)c1,4.69
6,COc1cc(NC(=O)C(C)Sc2nnc3c(=O)n(-c4ccc(F)cc4)ccn23)cc(OC)c1 (stereo unspecified),6.77
7,Cc1ccc(Sc2ccc3nn(CC(=O)Nc4ccc(Br)c(C)c4)c(=O)n3n2)cc1,8.43
8,Cc1ccc(C)c(NC(=O)Cn2nc3n(C)c(=O)c4c(c(-c5ccccc5)cn4C)n3c2=O)c1,-4.46
9,COc1ccc(-c2cc3c4nnc(SCC(=O)Nc5ccccc5F)n4ccn3n2)cc1,-1.6
10,COc1cccc(CNC(=O)CSc2nnc3c(=O)n(-c4ccc(C)c(C)c4)ccn23)c1OC,3.35
11,COc1cccc(-c2noc(Cn3nc4ccc(-c5ccc(C)c(C)c5)nn4c3=O)n2)c1OC,6.16
12,Cc1nnc2ccc(S(=O)(=O)N(Cc3cccc(F)c3)c3cccc(F)c3)cn12,-4.62
13,COc1cccc(-n2ccn3c(=O)n(Cc4ccc([N+](=O)[O-])cc4)nc3c2=O)c1,7.57
14,Cc1ccc(CN(c2cc(C)cc(C)c2)S(=O)(=O)c2cccn3c(C)nnc23)cc1,31.07
15,CCC(Sc1nnc2c(=O)n(-c3ccc(F)cc3)ccn12)C(=O)Nc1cc(OC)cc(OC)c1 (stereo unspecified),15.63
16,COc1cccc(CN(c2ccccc2)S(=O)(=O)c2ccc3nncn3c2)c1,6.2
17,O=C(Cn1nc2c(Sc3cccc(F)c3)nccn2c1=O)Nc1ccc(Br)cc1,3
18,O=C(Cn1nc2c3sc(N4CCCC4)nc3ncn2c1=O)Nc1ccccc1Cl,4.77
19,O=C(Cn1nc2ccc(-c3ccccc3)nn2c1=O)Nc1cccc(Cl)c1,-4.62
20,O=C(Cn1nc2ccc(-c3ccc(Cl)cc3)nn2c1=O)NC1CCCC1,12.95
21,O=S(=O)(c1ccc2nncn2c1)N(Cc1cc(F)cc(F)c1)c1ccc2c(c1)OCO2,8.77
22,CCCCc1ccc(NC(=O)Cn2nc3c(N4CCN(c5ccccc5C)CC4)nccn3c2=O)cc1,0.53
23,Cc1cc(C)c(NC(=O)CSc2nnc3ccc(C(=O)Nc4cccc(F)c4)cn23)c(C)c1,12.67
24,Cc1ccc(F)cc1NC(=O)CSc1nc2ccccc2n2c(C)nnc12,2.37
25,O=C(CCc1nnc2c(N3CCCCC3)nc3ccccc3n12)NCCc1ccc(Cl)cc1,11.18
26,COc1cccc(Sc2nc3ccccc3n3c(=O)n(CC(=O)Nc4ccccc4)nc23)c1,-1.75

# Tested on: Escherichia coli
# Conditions: Concentration 32 ug.mL-1;; ASSAY_TEST Inhibition of Bacterial Growth; detection method Absorption (OD600); MEDIA CAMHB; plate type 384well; NBS; CORNING #3640; time 18 hr
row,Structure (SMILES),Inhibition [%]
1,Cc1cccc(CN(c2cccc(Cl)c2)S(=O)(=O)c2cccn3c(C)nnc23)c1,-5.75
2,COc1cccc(Oc2nccn3c(=O)n(CC(=O)Nc4ccc5c(c4)OCO5)nc23)c1,-4.07
3,CCCc1nnc2c(=O)n(CC(=O)Nc3ccc(Br)cc3)c3ccccc3n12,2.53
4,CCc1nnc2ccc(S(=O)(=O)N(Cc3ccc(OC)c(F)c3)c3ccccc3)cn12,-2.03
5,COc1ccc(NC(=O)Cn2nc3c(Sc4ccccc4)nccn3c2=O)cc1OC,-5.11
6,CCN(C(=O)Cn1nc2nc(Nc3ccc(F)cc3)ccn2c1=O)c1ccccc1,-3.17
7,Cc1nnc2c(S(=O)(=O)N(Cc3ccccc3Cl)c3ccc(F)c(F)c3)cccn12,-6.82
8,CCOC(=O)c1ccc(NC(=O)Cn2nc3c(SC4CCCCC4)nccn3c2=O)cc1,-5.89
9,O=c1n(Cc2nc(-c3ccc(Cl)cc3)no2)nc2ccc(-c3ccccc3)nn12,-5.36
10,COc1cc(NC(=O)Cn2nc3ccc(-c4ccc(C)c(C)c4)nn3c2=O)cc(OC)c1,-5.07
11,Cc1ccc2c(c1)N(C(=O)Cn1nc3ccc(SCc4ccc(Cl)cc4)nn3c1=O)CCO2,-5.63
12,CC(C)c1nnc2c(=O)n(CC(=O)Nc3ccc(F)cc3F)c3ccccc3n12,2.42
13,Cc1ccc(C)c(-c2cc3c4nnc(SCC(=O)Nc5cccc(Br)c5)n4ccn3n2)c1,-9.35
14,C=Cc1ccc(CN(c2cccc(F)c2)S(=O)(=O)c2ccc3nnc(C)n3c2)cc1,-8.1
15,COc1ccc(-c2cc3c4nnc(SCC(=O)Nc5cccc(C)c5C)n4ccn3n2)cc1,-10.61
16,Cc1ccc(Nc2cc(C)n3c(=O)n(Cc4cc(=O)n5ccccc5n4)nc3n2)cc1F,-6.14
17,CC(C)c1ccc(NC(=O)CSc2nc3ccccc3n3cnnc23)cc1,-4.05
18,COc1ccc(NC(=O)Cn2nc3cc(C)nc(Nc4ccc(F)c(C)c4)n3c2=O)cc1,-6.2
19,Cc1cc(C)cc(N(Cc2c(F)cccc2Cl)S(=O)(=O)c2cccn3cnnc23)c1,-4.41
20,COc1cc(NC(=O)C(C)Sc2nnc3c(=O)n(-c4ccc(F)cc4)ccn23)cc(OC)c1 (stereo unspecified),-6.93

row,Structure (SMILES),Inhibition [%]
1,Cc1ccc(Sc2ccc3nn(CC(=O)Nc4ccc(Br)c(C)c4)c(=O)n3n2)cc1,-6
2,Cc1ccc(C)c(NC(=O)Cn2nc3n(C)c(=O)c4c(c(-c5ccccc5)cn4C)n3c2=O)c1,-19.92
3,COc1ccc(-c2cc3c4nnc(SCC(=O)Nc5ccccc5F)n4ccn3n2)cc1,-2.74
4,COc1cccc(CNC(=O)CSc2nnc3c(=O)n(-c4ccc(C)c(C)c4)ccn23)c1OC,-0.9
5,COc1cccc(-c2noc(Cn3nc4ccc(-c5ccc(C)c(C)c5)nn4c3=O)n2)c1OC,-3.11
6,Cc1nnc2ccc(S(=O)(=O)N(Cc3cccc(F)c3)c3cccc(F)c3)cn12,-13.2
7,COc1cccc(-n2ccn3c(=O)n(Cc4ccc([N+](=O)[O-])cc4)nc3c2=O)c1,-2.91
8,Cc1ccc(CN(c2cc(C)cc(C)c2)S(=O)(=O)c2cccn3c(C)nnc23)cc1,-7.16
9,CCC(Sc1nnc2c(=O)n(-c3ccc(F)cc3)ccn12)C(=O)Nc1cc(OC)cc(OC)c1 (stereo unspecified),-3.99
10,COc1cccc(CN(c2ccccc2)S(=O)(=O)c2ccc3nncn3c2)c1,-8.56
11,O=C(Cn1nc2c(Sc3cccc(F)c3)nccn2c1=O)Nc1ccc(Br)cc1,-5.66
12,O=C(Cn1nc2c3sc(N4CCCC4)nc3ncn2c1=O)Nc1ccccc1Cl,-9.42
13,O=C(Cn1nc2ccc(-c3ccccc3)nn2c1=O)Nc1cccc(Cl)c1,-11.73
14,O=C(Cn1nc2ccc(-c3ccc(Cl)cc3)nn2c1=O)NC1CCCC1,1.75
15,O=S(=O)(c1ccc2nncn2c1)N(Cc1cc(F)cc(F)c1)c1ccc2c(c1)OCO2,-5.98
16,CCCCc1ccc(NC(=O)Cn2nc3c(N4CCN(c5ccccc5C)CC4)nccn3c2=O)cc1,-13.2
17,Cc1cc(C)c(NC(=O)CSc2nnc3ccc(C(=O)Nc4cccc(F)c4)cn23)c(C)c1,2.09
18,Cc1ccc(F)cc1NC(=O)CSc1nc2ccccc2n2c(C)nnc12,1.62
19,O=C(CCc1nnc2c(N3CCCCC3)nc3ccccc3n12)NCCc1ccc(Cl)cc1,0.17
20,COc1cccc(Sc2nc3ccccc3n3c(=O)n(CC(=O)Nc4ccccc4)nc23)c1,-6.94
